In PubChem BioAssay (EPA / NIEHS):
Calls of active or inactive are those of the source. Rule for the calls: active = hit-call score of the fitted dose curve at least 0.9, where 1 is the maximum; inactive = score below 0.9.

How the values were obtained:
Details in all cases: mRNA level, 48 h; actives raise or lower the signal
CYP4A11 (gene 1579) = experiment: LTEA_HepaRG_CYP4A11: Life Technologies and Expression Analysis (LTEA) Assay for CYP4A11 using HepaRG (AID 2283486)
Method in brief: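 Differentiated HepaRG cells, serum-free induction medium, exposed 48 h in duplicate to 8-point half-log series from 100 uM in 0.5% DMSO. CYP4A11 mRNA measured by qRT-PCR, normalized to ACTB, GAPDH, POLR2A; bidirectional fit versus DMSO.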

[1] = read-out: DNA damage-inducible transcript 3 (DDIT3), DDIT3 (gene 1649); experiment: LTEA_HepaRG_DDIT3: Life Technologies and Expression Analysis (LTEA) Assay for DNA damage-inducible transcript 3 (DDIT3) using HepaRG (AID 2283488)
Method in brief: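 qRT-PCR readout (Fluidigm TaqMan), housekeeping-normalized to ACTB, GAPDH, POLR2A. HepaRG cells, 48 h exposure, 8-point half-log series from 100 uM in 0.5% DMSO, duplicates. Gain or loss of signal fitted against DMSO baseline.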

[2] = read-out: Pro-epidermal growth factor (Homo sapiens) (UniProt P01133); experiment: LTEA_HepaRG_EGF: Life Technologies and Expression Analysis (LTEA) Assay for Epidermal growth factor (EGF) using HepaRG (AID 2283489)
Method in brief: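 Differentiated human HepaRG cells, plated 48 h then switched to serum-free induction medium, were exposed for 48 h to test chemicals (8-point half-log series, top 100 uM, 0.5% DMSO). EGF mRNA was quantified by qRT-PCR, normalized to ACTB, GAPDH, POLR2A.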

[3] = read-out: Early growth response protein 1 (EGR1) transcription factor, EGR1 (gene 1958); experiment: LTEA_HepaRG_EGR1: Life Technologies and Expression Analysis (LTEA) Assay for Early growth response protein 1 (EGR1) transcription factor using HepaRG (AID 2283490)
Method in brief: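 HepaRG, 48 h exposure, 8-pt half-log series from 100 uM, 0.5% DMSO vehicle; EGR1 transcript by TaqMan qRT-PCR (Fluidigm array), housekeeping-normalized; bidirectional fit relative to DMSO baseline.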

[4] = read-out: Ezrin (EZR), EZR (gene 7430); experiment: LTEA_HepaRG_EZR: Life Technologies and Expression Analysis (LTEA) Assay for Ezrin (EZR) using HepaRG (AID 2283491)
Method in brief: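 Differentiated human HepaRG cells, 48 h after plating, were exposed in serum-free induction medium for 48 hours to eight half-log concentrations up to 100 uM in 0.5% DMSO. EZR mRNA was measured by TaqMan qRT-PCR, normalized to ACTB, GAPDH and POLR2A, and fitted bidirectionally against DMSO.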

[5] = read-out: Cytochrome P450 3A7 (Homo sapiens) (UniProt P24462); experiment: LTEA_HepaRG_CYP3A7: Life Technologies and Expression Analysis (LTEA) Assay for CYP3A7 using HepaRG (AID 2283492)
Method in brief: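 HepaRG cells plated 48 h, then dosed in serum-free induction medium for 48 h at 8 concentrations (top 100 uM, half-log steps, 0.5% DMSO). CYP3A7 mRNA by qRT-PCR, normalised to ACTB/GAPDH/POLR2A; bidirectional fit versus DMSO.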

CYP3A5 (gene 1577) = experiment: LTEA_HepaRG_CYP3A5: Life Technologies and Expression Analysis (LTEA) Assay for CYP3A5 using HepaRG (AID 2283493)
Method in brief: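 qRT-PCR read-out: CYP3A5 transcript in HepaRG lysates, housekeeping-normalized (ACTB/GAPDH/POLR2A), fitted bidirectionally against 0.5% DMSO baseline. Exposure 48 h, eight half-log concentrations up to 100 uM, duplicates.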

[6] = read-out: Fatty Acid-Binding Protein 1 (FABP1), FABP1 (gene 2168); experiment: LTEA_HepaRG_FABP1: Life Technologies and Expression Analysis (LTEA) Assay for Fatty Acid-Binding Protein 1 (FABP1) using HepaRG (AID 2283494)
Method in brief: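 qRT-PCR readout of FABP1 transcript (normalized to three housekeeping genes) after 48 h chemical exposure of HepaRG cells; eight concentrations, half-log steps, max 100 uM, 0.5% DMSO vehicle; gain or loss fitted relative to DMSO baseline.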

[7] = read-out: Cytochrome P450 4A22 (Homo sapiens) (UniProt Q5TCH4); experiment: LTEA_HepaRG_CYP4A22: Life Technologies and Expression Analysis (LTEA) Assay for Cytochrome P450 4A22 (CYP4A22) using HepaRG (AID 2283495)
Method in brief: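 qRT-PCR of CYP4A22 mRNA (Fluidigm TaqMan, normalized to three housekeeping genes) after 48 h chemical exposure of HepaRG cells; 8-point half-log series, top 100 uM, 0.5% DMSO vehicle. Bidirectional curve fitting vs DMSO baseline.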

[8] = read-out: Cytochrome P450 3A4 (Homo sapiens) (UniProt P08684); experiment: LTEA_HepaRG_CYP3A4: Life Technologies and Expression Analysis (LTEA) Assay for CYP3A4 using HepaRG (AID 2283487)
Method in brief: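 Differentiated HepaRG cells in serum-free induction medium exposed in duplicate for 48 h to 8 half-log concentrations up to 100 uM in 0.5% DMSO. CYP3A4 mRNA measured by qRT-PCR normalized to ACTB, GAPDH and POLR2A; bidirectional fit versus DMSO.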

Measured: AC50

Sequence of Cytochrome P450 3A7 (Homo sapiens) (P24462 whole entry, looked up): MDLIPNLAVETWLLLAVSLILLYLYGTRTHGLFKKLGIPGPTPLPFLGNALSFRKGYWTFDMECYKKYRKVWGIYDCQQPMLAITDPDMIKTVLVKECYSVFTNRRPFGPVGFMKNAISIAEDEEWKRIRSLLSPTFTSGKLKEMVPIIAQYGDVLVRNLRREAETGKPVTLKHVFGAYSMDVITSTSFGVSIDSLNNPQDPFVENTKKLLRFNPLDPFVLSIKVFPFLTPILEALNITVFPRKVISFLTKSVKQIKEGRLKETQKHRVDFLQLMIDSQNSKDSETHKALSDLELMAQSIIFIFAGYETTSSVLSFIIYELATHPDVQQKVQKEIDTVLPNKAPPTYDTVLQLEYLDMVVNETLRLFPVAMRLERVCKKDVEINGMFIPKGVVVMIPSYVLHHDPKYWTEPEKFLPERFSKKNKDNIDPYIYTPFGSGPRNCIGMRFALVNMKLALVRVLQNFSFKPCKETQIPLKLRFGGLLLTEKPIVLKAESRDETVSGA
Sequence of Cytochrome P450 3A4 (Homo sapiens) (P08684 whole entry, looked up): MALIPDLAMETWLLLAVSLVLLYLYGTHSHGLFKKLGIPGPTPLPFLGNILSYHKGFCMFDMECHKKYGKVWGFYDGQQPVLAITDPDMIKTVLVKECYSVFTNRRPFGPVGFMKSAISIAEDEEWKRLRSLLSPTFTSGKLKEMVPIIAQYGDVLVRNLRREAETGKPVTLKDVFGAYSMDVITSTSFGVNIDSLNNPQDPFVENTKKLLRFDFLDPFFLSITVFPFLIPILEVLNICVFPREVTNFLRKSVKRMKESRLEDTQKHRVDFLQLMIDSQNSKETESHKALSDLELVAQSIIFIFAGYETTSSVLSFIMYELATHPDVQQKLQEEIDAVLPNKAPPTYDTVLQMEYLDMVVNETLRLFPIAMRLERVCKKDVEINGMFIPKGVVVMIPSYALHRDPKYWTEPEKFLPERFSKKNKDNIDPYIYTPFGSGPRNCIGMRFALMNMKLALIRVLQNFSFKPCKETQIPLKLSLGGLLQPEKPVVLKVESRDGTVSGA

COC(=O)NS(=O)(=O)c1ccc(N)cc1
not listed: [8]
inactive: all other assays above

CNC(=O)N(C)c1nnc(C(C)(C)C)s1
not listed: [1] | [8]
inactive: all other assays above

CSC(=O)c1c(C(F)F)nc(C(F)(F)F)c(C(=O)SC)c1CC(C)C
inactive: [3] | [4] | CYP3A5 (gene 1577)
active: CYP4A11 (gene 1579) 87.3 µM | [8] 2.51 µM | [5] 12.6 µM | [6] 9.87 µM | [7] 80.7 µM

CC(C)Nc1nc(Cl)nc(NC(C)C)n1
active: [5] 2.51 µM
not listed: [2] | [6] | [8]
inactive: all other assays above

CCCCOCN(C(=O)CCl)c1c(CC)cccc1CC
active: CYP4A11 (gene 1579) 50 µM
not listed: [1] | [2] | [8]
inactive: all other assays above

CCNC(=O)NC(=O)C(C#N)=NOC
inactive: CYP4A11 (gene 1579) | [8] | [3] | [4] | [5] | CYP3A5 (gene 1577)

Cn1c(-c2ccccc2)cc(-c2ccccc2)[n+]1C
inactive: [3] | [4]
active: CYP4A11 (gene 1579) 20.3 µM | [8] 50 µM | [5] 44.1 µM | CYP3A5 (gene 1577) 79 µM | [7] 24 µM

CCCN(CC)CC1COC2(CCC(C(C)(C)C)CC2)O1 (stereo not drawn)
not listed: [1] | [6] | [8]
inactive: all other assays above

Cc1c(COC(=O)[C@@H]2[C@H](/C=C(\Cl)C(F)(F)F)C2(C)C)cccc1-c1ccccc1
active: [8] 11.3 µM | [5] 4.87 µM
not listed: [1] | [6]
inactive: all other assays above

CC1(C)CON(Cc2ccccc2Cl)C1=O
active: [8] 5.64 µM | [5] 1.47 µM
not listed: CYP4A11 (gene 1579) | [2]
inactive: all other assays above

COC(=O)c1c(C(F)F)nc(C(F)(F)F)c(C2=NCCS2)c1CC(C)C
active: [8] 4.46 µM | [5] 50 µM
not listed: [1] | [2]
inactive: all other assays above

CC1(C)C(C(=O)OC(C#N)c2cccc(Oc3ccccc3)c2)C1(C)C (stereo not drawn)
active: CYP4A11 (gene 1579) 50 µM | [8] 50 µM
inactive: [3] | [4] | [5] | CYP3A5 (gene 1577) | [7]

O=c1n(Cl)c(=O)n(Cl)c(=O)n1Cl
not listed: [1] | [2] | [8]
inactive: all other assays above

CS(=O)(=O)c1ccc(C(=O)C2C(=O)CCCC2=O)c([N+](=O)[O-])c1
not listed: CYP4A11 (gene 1579) | [2]
inactive: all other assays above

Cc1nc(N(C)C)nc(OC(=O)N(C)C)c1C
active: [5] 19.9 µM
not listed: [8]
inactive: all other assays above

CCN(CC)C(=O)C(C)Oc1cccc2ccccc12 (stereo not drawn)
active: [8] 2.65 µM | [5] 80.2 µM | [7] 78.3 µM
not listed: CYP4A11 (gene 1579) | [6]
inactive: all other assays above

CCNP(=S)(OC)O/C(C)=C/C(=O)OC(C)C (stereo not drawn)
active: CYP4A11 (gene 1579) 68.4 µM | [5] 4.03 µM
not listed: [1] | [8]
inactive: all other assays above

COc1cc(Cl)c(OC)cc1Cl
active: [5] 8.31 µM
not listed: [1] | [2] | [8]
inactive: all other assays above

O=P(O)(O)CCCl
not listed: [2] | [8]
inactive: all other assays above

CNC(=O)Oc1cccc2ccccc12
inactive: CYP4A11 (gene 1579) | [3] | [4] | [5] | CYP3A5 (gene 1577) | [7]

CC1(C)CCC(=Cc2ccc(Cl)cc2)C1(O)Cn1cncn1 (stereo not drawn)
active: CYP4A11 (gene 1579) 27.8 µM | [7] 14.6 µM
inactive: [1] | [3] | [4] | CYP3A5 (gene 1577)

CCN(CC)c1nc(C)cc(OP(=S)(OC)OC)n1
inactive: CYP4A11 (gene 1579) | [3] | [4] | CYP3A5 (gene 1577) | [7]
active: [8] 10.9 µM | [5] 8.23 µM

CCCC(=NOCC)C1=C(O)CC(CC(C)SCC)CC1=O (stereo not drawn)
active: [8] 28.4 µM
not listed: [2] | [6]
inactive: all other assays above

CC(C)(C)C(=O)C(Oc1ccc(Cl)cc1)n1cncn1 (stereo not drawn)
active: CYP4A11 (gene 1579) 50 µM | [5] 12.1 µM | [7] 30.1 µM
not listed: [6] | [8]
inactive: all other assays above

COP(=S)(OC)SCn1nnc2ccccc2c1=O
inactive: CYP4A11 (gene 1579) | [3] | [4] | [5] | CYP3A5 (gene 1577) | [7]

CC(C)=CC1C(C(=O)OCc2coc(Cc3ccccc3)c2)C1(C)C (stereo not drawn)
inactive: [3] | [4] | CYP3A5 (gene 1577) | [7]
active: CYP4A11 (gene 1579) 50 µM

CCOP(=S)(OCC)Oc1nc(Cl)n(C(C)C)n1
active: CYP4A11 (gene 1579) 42.3 µM | [8] 4.55 µM | [7] 35.9 µM
not listed: [2] | [6]
inactive: all other assays above

N#Cc1c(Cl)cccc1Cl
not listed: [2] | [8]
inactive: all other assays above

CCCCC(O)(Cn1cncn1)c1ccc(Cl)cc1Cl (stereo not drawn)
active: [8] 85.6 µM | [1] 77.4 µM | [3] 69.2 µM | [5] 89.4 µM | [6] 79.6 µM | [7] 67.8 µM
inactive: [4] | CYP3A5 (gene 1577)

Nc1c(Cl)c(Cl)nc(C(=O)O)c1Cl
not listed: [2] | [6]
inactive: all other assays above

COCc1cnc(C2=NC(C)(C(C)C)C(=O)N2)c(C(=O)O)c1 (stereo not drawn)
not listed: CYP4A11 (gene 1579) | [6]
inactive: all other assays above

CCOc1nc(C(Cl)(Cl)Cl)ns1
active: CYP4A11 (gene 1579) 1.12 µM | [3] 1.12 µM | [5] 2.43 µM
inactive: [4] | CYP3A5 (gene 1577) | [6]

CN/C(=N\[N+](=O)[O-])NCc1cnc(Cl)s1
not listed: [1] | [6]
inactive: all other assays above

COc1ccc(-c2ccccc2)cc1NNC(=O)OC(C)C
not listed: [1] | [8]
inactive: all other assays above
